Results published in PubChem BioAssay (EPA / NIEHS).
Records with an inconclusive call do not appear. Active and inactive are the calls of the source. The calls were made as follows, unless noted: active = hit-call score of the fitted dose curve at least 0.9, where 1 is the maximum; inconclusive = response in the unintended direction; inactive = score below 0.9.

test system: not listed separately; test: ATG_M_32_TRANS: Attagene TRANS-FACTORIAL HepG2 Assay for M32 Transcription Factor (Internal Marker) (AID 2282984); conditions: HepG2 Attagene TRANS M32 internal marker reporter;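 also: transcript level of a background control reporter unit measured by RT-PCR and capillary electrophoresis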
Outline: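 Fluorescence-detected mRNA induction, HepG2 liver cells, 24 h after dosing. Multiple GAL4-UAS reporter units introduced by transient transfection; background-control endpoint analysed for gain of signal against DMSO.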

outcome, inactive:
C=C(C)CCO
CCC(C)OC(=O)c1ccc(O)cc1 (stereo unspecified)
CCCOC(=O)CCCCC(=O)OCCC
CNC(=S)NN
CCCCCCCCCCCCCCCC(=O)OCC
O=C(O)CCCC[C@@H]1SC[C@@H]2NC(=O)N[C@@H]21
CC(=O)OCC(=O)[C@@]12N=C(C)O[C@@H]1C[C@H]1[C@@H]3CCC4=CC(=O)C=C[C@]4(C)[C@H]3[C@@H](O)C[C@@]12C
CC=CC(=O)N(CC)c1ccccc1C
Nc1ccc2cc3ccccc3cc2c1
CCCCCC/C=C/C=O
CC1(C)O[C@@H]2C[C@H]3[C@@H]4C[C@H](F)C5=CC(=O)CC[C@]5(C)[C@H]4[C@@H](O)C[C@]3(C)[C@]2(C(=O)CO)O1
C=CC(C)(CCC=C(C)C)OC(=O)CC(C)C (stereo unspecified)
O=C(c1ccccc1)c1ccc(O)c(O)c1O
C=C(C)C(=O)OCCO
O=c1[nH]nc(-c2ccc([N+](=O)[O-])o2)o1
Nc1ccc(N=Nc2ccccc2)c(N)n1
CC(C)(C)c1ccc(N)cc1
C=CC=CC=CCCCCC
O=C1c2ccccc2C(=O)C1c1nc2ccccc2c(Br)c1O
CCCCC/C=C\CCC=O
CC(C)(C)C1CCCCC1=O (stereo unspecified)
CC1(C)O[C@@H]2C[C@H]3[C@@H]4C[C@H](F)C5=CC(=O)C=C[C@]5(C)[C@@]4(F)[C@@H](O)C[C@]3(C)[C@]2(C(=O)CO)O1
CC1OC1C1CCC2(C)OC2C1 (stereo unspecified)
CCOC(=O)Cc1cccc2ccccc12
COc1ccc2nc(N)sc2c1
COc1ccc(-c2coc3cc(O)ccc3c2=O)cc1
C=C(C)c1cccc(C(C)(C)N=C=O)c1

molecular target: Nuclear receptor subfamily 4 group A member 2 (Homo sapiens) (UniProt P43354); test: ATG_NURR1_TRANS: Attagene TRANS-FACTORIAL HepG2 Assay for human Nuclear Receptor Related Protein 1 (NURR1) (AID 2282985); conditions: HepG2 Attagene TRANS reporter, mRNA readout
Sequence (P43354 whole entry, looked up, the tested form may be a part): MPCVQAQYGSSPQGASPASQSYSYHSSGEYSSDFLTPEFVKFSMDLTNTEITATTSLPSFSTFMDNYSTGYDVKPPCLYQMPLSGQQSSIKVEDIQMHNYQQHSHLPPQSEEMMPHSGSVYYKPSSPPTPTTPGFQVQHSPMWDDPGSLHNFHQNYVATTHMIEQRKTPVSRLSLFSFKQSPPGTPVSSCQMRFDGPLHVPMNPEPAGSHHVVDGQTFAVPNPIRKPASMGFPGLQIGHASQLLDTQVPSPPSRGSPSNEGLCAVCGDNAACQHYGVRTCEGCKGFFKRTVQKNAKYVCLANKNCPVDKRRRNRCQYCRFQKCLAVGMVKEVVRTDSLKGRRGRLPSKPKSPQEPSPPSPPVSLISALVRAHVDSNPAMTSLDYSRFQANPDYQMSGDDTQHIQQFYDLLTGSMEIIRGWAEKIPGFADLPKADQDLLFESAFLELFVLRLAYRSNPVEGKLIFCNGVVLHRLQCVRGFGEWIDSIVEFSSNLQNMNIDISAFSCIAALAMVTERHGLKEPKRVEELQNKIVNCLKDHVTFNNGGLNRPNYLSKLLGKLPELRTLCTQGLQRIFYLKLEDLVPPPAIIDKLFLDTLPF
Outline: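 Chimeric NR-Gal4 proteins were expressed in human HepG2 cells bearing GAL4-UAS reporter units, and induced reporter mRNA was quantified 24 h post-dosing by RT-PCR and capillary electrophoresis.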

outcome, inactive:
C=C(C)CCO
CCC(C)OC(=O)c1ccc(O)cc1 (stereo unspecified)
CC(=O)[C@H]1[C@H](C#N)C[C@H]2[C@@H]3CC=C4C[C@@H](O)CC[C@]4(C)[C@H]3CC[C@@]21C
CCCOC(=O)CCCCC(=O)OCCC
CNC(=S)NN
CCCCCCCCCCCCCCCC(=O)OCC
Cc1ccc([N+](=O)[O-])cc1S(=O)(=O)O
Nc1ccc2cc3ccccc3cc2c1
O=C(Nc1ccccc1)c1ccccc1O
CC1(C)O[C@@H]2C[C@H]3[C@@H]4C[C@H](F)C5=CC(=O)CC[C@]5(C)[C@H]4[C@@H](O)C[C@]3(C)[C@]2(C(=O)CO)O1
O=C1CCCN1CCO
C=CC(C)(CCC=C(C)C)OC(=O)CC(C)C (stereo unspecified)
CCCCCCCOC(=O)CCC
O=c1cc(-c2ccccc2)oc2ccccc12
O=C(c1ccccc1)c1ccc(O)c(O)c1O
C=C(C)C(=O)OCCO
COc1cc(NC(=O)CC(C)=O)c(OC)cc1Cl
Nc1ccc(N=Nc2ccccc2)c(N)n1
CC(C)(C)c1ccc(N)cc1
C=CC=CC=CCCCCC
O=C1c2ccccc2C(=O)C1c1nc2ccccc2c(Br)c1O
c1ccc(-c2ccccn2)nc1
CCCCC/C=C\CCC=O
CC1OC1C1CCC2(C)OC2C1 (stereo unspecified)
COc1ccc2nc(N)sc2c1
CC(=O)OC1C2(C)CCC(C2)C1(C)C (stereo unspecified)
COc1ccc(-c2coc3cc(O)ccc3c2=O)cc1

AC50, active:
CC(=O)OCC(=O)[C@@]12N=C(C)O[C@@H]1C[C@H]1[C@@H]3CCC4=CC(=O)C=C[C@]4(C)[C@H]3[C@@H](O)C[C@@]12C 17.1 µM

molecular target: Transcriptional activator Myb (Homo sapiens) (UniProt P10242); test: ATG_Myb_CIS: Attagene CIS-FACTORIAL HepG2 Assay for human Myeloblastosis (Myb) Proto-Oncogene Transcription Factor (AID 2282986; active = hit-call score of the fitted dose curve at least 0.9, where 1 is the maximum; inactive = score below 0.9); conditions: HepG2 Attagene CIS-FACTORIAL Myb reporter transcription; actives raise or lower the signal
Sequence (P10242 whole entry, looked up): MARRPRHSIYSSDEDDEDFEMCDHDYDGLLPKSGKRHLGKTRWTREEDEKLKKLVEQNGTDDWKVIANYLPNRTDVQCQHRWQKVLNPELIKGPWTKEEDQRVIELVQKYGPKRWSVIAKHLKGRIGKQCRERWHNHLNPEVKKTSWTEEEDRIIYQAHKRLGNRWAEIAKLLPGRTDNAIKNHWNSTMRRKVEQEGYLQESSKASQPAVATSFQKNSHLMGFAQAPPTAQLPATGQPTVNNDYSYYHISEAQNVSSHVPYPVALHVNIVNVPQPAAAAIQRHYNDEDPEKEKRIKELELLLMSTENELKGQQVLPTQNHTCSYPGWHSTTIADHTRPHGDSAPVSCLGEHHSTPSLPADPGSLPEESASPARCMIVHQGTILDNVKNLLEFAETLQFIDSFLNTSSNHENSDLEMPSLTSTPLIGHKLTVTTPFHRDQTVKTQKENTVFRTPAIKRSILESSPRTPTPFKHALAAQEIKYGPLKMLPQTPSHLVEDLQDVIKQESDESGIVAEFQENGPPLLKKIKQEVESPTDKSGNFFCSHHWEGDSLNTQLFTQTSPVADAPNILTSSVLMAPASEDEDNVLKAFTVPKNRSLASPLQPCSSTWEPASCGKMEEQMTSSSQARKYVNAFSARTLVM
Outline: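 In this HepG2 transient-transfection format, cis-regulated reporter mRNA is quantified 24 h post-dosing by RT-PCR with capillary electrophoresis, fitted bidirectionally to DMSO baseline.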

outcome, inactive:
C=C(C)CCO
CC(=O)[C@H]1[C@H](C#N)C[C@H]2[C@@H]3CC=C4C[C@@H](O)CC[C@]4(C)[C@H]3CC[C@@]21C
CCCOC(=O)CCCCC(=O)OCCC
CNC(=S)NN
CCCCCCCCCCCCCCCC(=O)OCC
O=C(O)CCCC[C@@H]1SC[C@@H]2NC(=O)N[C@@H]21
CC(=O)OCC(=O)[C@@]12N=C(C)O[C@@H]1C[C@H]1[C@@H]3CCC4=CC(=O)C=C[C@]4(C)[C@H]3[C@@H](O)C[C@@]12C
CC=CC(=O)N(CC)c1ccccc1C
Nc1ccc2cc3ccccc3cc2c1
CN(C)CCCN(C)C
O=C(Nc1ccccc1)c1ccccc1O
CC1(C)O[C@@H]2C[C@H]3[C@@H]4C[C@H](F)C5=CC(=O)CC[C@]5(C)[C@H]4[C@@H](O)C[C@]3(C)[C@]2(C(=O)CO)O1
O=C1CCCN1CCO
C=CC(C)(CCC=C(C)C)OC(=O)CC(C)C (stereo unspecified)
CCCCCCCOC(=O)CCC
O=c1cc(-c2ccccc2)oc2ccccc12
O=C(c1ccccc1)c1ccc(O)c(O)c1O
CC(=O)NS(=O)(=O)c1ccc(N)cc1
C=C(C)C(=O)OCCO
C[C@]12CCC(=O)C=C1CC[C@@H]1[C@@H]2C(=O)C[C@@]2(C)[C@H]1CC[C@]2(O)C(=O)CO
COc1cc(NC(=O)CC(C)=O)c(OC)cc1Cl
O=c1[nH]nc(-c2ccc([N+](=O)[O-])o2)o1
Nc1ccc(N=Nc2ccccc2)c(N)n1
CC(C)(C)c1ccc(N)cc1
C=CC=CC=CCCCCC
O=C1c2ccccc2C(=O)C1c1nc2ccccc2c(Br)c1O
c1ccc(-c2ccccn2)nc1
CCCCC/C=C\CCC=O
CC1(C)O[C@@H]2C[C@H]3[C@@H]4C[C@H](F)C5=CC(=O)C=C[C@]5(C)[C@@]4(F)[C@@H](O)C[C@]3(C)[C@]2(C(=O)CO)O1
CC1OC1C1CCC2(C)OC2C1 (stereo unspecified)
CCOC(=O)Cc1cccc2ccccc12
COc1ccc2nc(N)sc2c1
CC(=O)OC1C2(C)CCC(C2)C1(C)C (stereo unspecified)
COc1ccc(-c2coc3cc(O)ccc3c2=O)cc1
C=C(C)c1cccc(C(C)(C)N=C=O)c1

AC50, active:
Cc1ccc([N+](=O)[O-])cc1S(=O)(=O)O 191 µM
